Data on 36 compounds can be found in PubChem BioAssay (Tox21).

SMILES strings stand for the structures. Results filed as inconclusive are left out. Values without a mark were called inactive. Activity calls are given as the source filed them. Calls come from the whole dose curve; as a rule, active = well fitted curve in the direction sought with a large enough effect in the repeat runs; inconclusive = weak or mixed curves; inactive = no such curve, though single readings can be large; an effect the other way counts as inactive or inconclusive.

For test [1], the target named is Cytochrome P450 2D6 (Homo sapiens) (UniProt P10635). Nature of the test: Cytochrome P450 Family 2 Subfamily D Member 6 (CYP2D6) small molecule antagonists: luciferase reporter qHTS assay (AID 1671196). For activity change, negative = inhibition: series mostly up to about 120 µM. Note: nearly all actives have a fitted effect of over 50% in size. The essentials: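 Test chemicals meet CYP2D6 plus proluciferin substrate (10 min, RT); NADPH regenerating solution then drives turnover for 1 h. Detection reagent halts the reaction; luminescence measured after 20 min.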

In test [2] the target is Cytochrome P450 2C19 (Homo sapiens) (UniProt P33261). Nature of the test: Cytochrome P450 Family 2 Subfamily C Member 19 (CYP2C19) small molecule antagonists: luciferase reporter qHTS assay (AID 1671197). For activity change, negative = inhibition: series mostly up to about 120 µM. Note: nearly all actives have a fitted effect of over 65% in size. The essentials: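 First, compounds are pinned into enzyme-substrate mix and held 10 min at room temperature. Second, NADPH regeneration solution is added and plates incubate 1 h at 37C. Third, detection reagent is added and luminescence read after 20 min.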
A general note: Reporter assays use an easily measured gene product as a stand-in for the process of interest.

Test [3] addresses Cytochrome P450 1A2 (Homo sapiens) (UniProt P05177). Nature of the test: Cytochrome P450 Family 1 Subfamily A Member 2 (CYP1A2) small molecule antagonists: luciferase reporter qHTS assay (AID 1671199). For activity change, negative = inhibition: series mostly up to about 120 µM. Note: nearly all actives have a fitted effect of over 50% in size. The essentials: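 Steps: enzyme-substrate mix dispensed; test compounds and furafylline control pinned in; 10 min room temperature; NADPH regeneration solution added, 1 h; reaction stopped with luciferin detection reagent; luminescence read after 20 min.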

The target of test [4] is Voltage-gated inwardly rectifying potassium channel KCNH2 (Homo sapiens) (UniProt Q12809). Nature of the test: Human Ether-a-go-go-Related Gene (hERG) channel small molecule antagonists: fluorescence cell-based qHTS assay (AID 1671200).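 For activity change, negative = inhibition: hERG-expressing U2OS cells given a thallium stimulus after FluxOR II dye loading; series mostly up to about 77 µM.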 Note: nearly all actives have a fitted effect of over 50% in size. The essentials:
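hERG-U2OS cells plated overnight at 37 C, loaded with FluxOR II dye 1 h at RT in dark; after 10 min, thallium stimulus added. Fluorescence (480/540 nm) read kinetically for 2 min at 1 s intervals.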
(In general: hERG is a cardiac potassium channel; its block is linked to QT prolongation.)

Test [5] concerns the target Cytochrome P450 3A4 (Homo sapiens) (UniProt P08684). Nature of the test: Cytochrome P450 Family 3 Subfamily A Member 4 (CYP3A4) small molecule antagonists: luciferase reporter qHTS assay (AID 1671201). For activity change, negative = inhibition: series mostly up to about 120 µM. Note: nearly all actives have a fitted effect of over 50% in size. Summed up:
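P450-Glo CYP3A4 luminescent assay: compounds preincubated 10 min at room temperature with enzyme and proluciferin substrate, NADPH regeneration added, 1 h room-temperature reaction, stopped with luciferin detection reagent; luminescence read after 20 min. Ketoconazole positive control.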

Test [6] deals with Cytochrome P450 2C9 (Homo sapiens) (UniProt P11712). Nature of the test: Cytochrome P450 Family 2 Subfamily C Member 9 (CYP2C9) small molecule antagonists: luciferase reporter qHTS assay (AID 1671198). For activity change, negative = inhibition: series mostly up to about 120 µM. Note: nearly all actives have a fitted effect of over 50% in size. Summed up:
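P450-Glo proluciferin substrate with CYP2C9 enzyme; 10 min RT preincubation, then NADPH regeneration 1 h at 37C; luciferin detection reagent 20 min RT, luminescence in relative luminescence units.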
% is set by controls: 0 for no effect and ±100 for the full control effect; potency is the fitted concentration of half-maximal effect.

Chain of Cytochrome P450 1A2 (Homo sapiens) (P05177 whole entry, looked up): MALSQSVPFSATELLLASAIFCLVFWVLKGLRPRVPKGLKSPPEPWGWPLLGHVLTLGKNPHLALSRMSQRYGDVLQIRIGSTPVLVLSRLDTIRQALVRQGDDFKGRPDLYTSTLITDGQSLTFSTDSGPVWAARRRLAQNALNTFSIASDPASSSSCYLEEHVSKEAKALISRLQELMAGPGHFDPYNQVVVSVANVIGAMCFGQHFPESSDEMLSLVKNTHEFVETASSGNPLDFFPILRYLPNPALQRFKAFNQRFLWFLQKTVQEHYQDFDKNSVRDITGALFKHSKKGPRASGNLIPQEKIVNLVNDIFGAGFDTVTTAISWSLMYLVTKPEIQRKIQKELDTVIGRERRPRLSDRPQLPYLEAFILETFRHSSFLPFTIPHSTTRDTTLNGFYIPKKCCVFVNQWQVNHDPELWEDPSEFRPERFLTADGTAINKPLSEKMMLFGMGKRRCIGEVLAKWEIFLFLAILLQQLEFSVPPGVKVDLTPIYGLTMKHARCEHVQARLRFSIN
Chain of Cytochrome P450 2C9 (Homo sapiens) (P11712 whole entry, looked up): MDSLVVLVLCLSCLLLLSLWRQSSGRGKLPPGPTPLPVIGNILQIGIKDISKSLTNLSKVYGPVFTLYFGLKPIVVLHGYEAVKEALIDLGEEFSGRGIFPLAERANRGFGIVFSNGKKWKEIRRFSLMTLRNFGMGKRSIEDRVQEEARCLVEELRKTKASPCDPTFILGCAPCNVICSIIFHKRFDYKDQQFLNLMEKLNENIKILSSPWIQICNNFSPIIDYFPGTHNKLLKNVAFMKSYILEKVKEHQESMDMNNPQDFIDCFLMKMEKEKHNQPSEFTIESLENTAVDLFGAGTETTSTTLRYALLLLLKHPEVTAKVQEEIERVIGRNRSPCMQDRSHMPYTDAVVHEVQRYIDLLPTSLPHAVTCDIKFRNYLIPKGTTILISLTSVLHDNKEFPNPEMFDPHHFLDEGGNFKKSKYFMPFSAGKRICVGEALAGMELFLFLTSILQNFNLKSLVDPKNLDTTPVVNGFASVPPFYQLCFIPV
Chain of Voltage-gated inwardly rectifying potassium channel KCNH2 (Homo sapiens) (Q12809 whole entry, looked up): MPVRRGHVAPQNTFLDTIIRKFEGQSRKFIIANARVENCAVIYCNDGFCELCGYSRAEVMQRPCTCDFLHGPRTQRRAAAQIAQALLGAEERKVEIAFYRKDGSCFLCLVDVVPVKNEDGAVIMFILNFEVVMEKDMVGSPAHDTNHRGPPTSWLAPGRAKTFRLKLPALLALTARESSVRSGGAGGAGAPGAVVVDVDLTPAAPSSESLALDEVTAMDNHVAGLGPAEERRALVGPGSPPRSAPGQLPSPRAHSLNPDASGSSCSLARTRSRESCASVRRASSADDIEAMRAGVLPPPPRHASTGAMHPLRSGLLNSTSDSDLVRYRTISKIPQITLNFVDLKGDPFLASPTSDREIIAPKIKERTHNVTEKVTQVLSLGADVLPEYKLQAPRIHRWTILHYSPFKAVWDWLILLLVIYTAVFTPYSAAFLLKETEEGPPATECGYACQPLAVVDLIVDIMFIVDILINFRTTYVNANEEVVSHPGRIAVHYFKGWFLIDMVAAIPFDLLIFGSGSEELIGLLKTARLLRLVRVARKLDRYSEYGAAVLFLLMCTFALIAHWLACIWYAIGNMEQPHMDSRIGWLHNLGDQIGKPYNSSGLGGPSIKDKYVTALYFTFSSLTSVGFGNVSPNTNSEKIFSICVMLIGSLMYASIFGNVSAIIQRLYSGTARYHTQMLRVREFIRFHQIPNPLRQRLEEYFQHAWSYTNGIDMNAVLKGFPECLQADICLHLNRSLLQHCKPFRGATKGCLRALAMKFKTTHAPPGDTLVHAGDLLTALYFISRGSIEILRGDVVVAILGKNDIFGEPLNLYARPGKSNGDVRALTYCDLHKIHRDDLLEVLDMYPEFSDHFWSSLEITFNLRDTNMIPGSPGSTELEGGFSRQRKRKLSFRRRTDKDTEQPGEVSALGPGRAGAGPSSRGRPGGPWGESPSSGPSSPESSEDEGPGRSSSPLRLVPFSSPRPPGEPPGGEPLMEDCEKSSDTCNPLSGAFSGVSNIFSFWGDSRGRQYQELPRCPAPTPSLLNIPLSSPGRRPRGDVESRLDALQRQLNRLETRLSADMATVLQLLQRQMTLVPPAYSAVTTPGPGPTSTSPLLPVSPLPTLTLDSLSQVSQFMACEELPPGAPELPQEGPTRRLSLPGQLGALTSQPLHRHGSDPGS
Chain of Cytochrome P450 2C19 (Homo sapiens) (P33261 whole entry, looked up): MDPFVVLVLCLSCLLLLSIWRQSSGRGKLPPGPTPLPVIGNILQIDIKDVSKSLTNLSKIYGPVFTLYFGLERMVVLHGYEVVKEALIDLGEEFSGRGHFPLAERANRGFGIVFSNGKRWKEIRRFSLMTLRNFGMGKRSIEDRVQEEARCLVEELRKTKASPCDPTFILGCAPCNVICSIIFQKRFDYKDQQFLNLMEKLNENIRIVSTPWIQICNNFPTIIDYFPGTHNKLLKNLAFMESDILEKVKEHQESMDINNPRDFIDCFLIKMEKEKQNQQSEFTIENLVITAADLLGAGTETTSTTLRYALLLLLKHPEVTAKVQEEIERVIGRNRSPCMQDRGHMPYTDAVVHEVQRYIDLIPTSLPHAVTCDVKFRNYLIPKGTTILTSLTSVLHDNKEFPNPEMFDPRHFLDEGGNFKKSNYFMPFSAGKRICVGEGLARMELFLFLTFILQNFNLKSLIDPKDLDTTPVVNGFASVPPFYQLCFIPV
Chain of Cytochrome P450 3A4 (Homo sapiens) (P08684 whole entry, looked up): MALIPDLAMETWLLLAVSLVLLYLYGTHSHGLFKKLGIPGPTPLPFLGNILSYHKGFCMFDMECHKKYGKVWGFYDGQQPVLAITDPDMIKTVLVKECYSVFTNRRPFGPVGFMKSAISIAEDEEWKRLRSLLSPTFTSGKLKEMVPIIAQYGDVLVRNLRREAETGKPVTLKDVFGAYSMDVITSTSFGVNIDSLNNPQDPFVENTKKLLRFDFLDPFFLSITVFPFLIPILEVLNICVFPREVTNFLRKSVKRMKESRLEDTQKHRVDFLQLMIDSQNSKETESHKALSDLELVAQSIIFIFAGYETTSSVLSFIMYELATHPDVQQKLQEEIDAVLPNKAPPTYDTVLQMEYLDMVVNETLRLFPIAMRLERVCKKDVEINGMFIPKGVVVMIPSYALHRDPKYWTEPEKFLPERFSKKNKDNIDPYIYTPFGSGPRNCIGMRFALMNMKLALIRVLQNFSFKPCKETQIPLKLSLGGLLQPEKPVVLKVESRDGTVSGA
Chain of Cytochrome P450 2D6 (Homo sapiens) (P10635 whole entry, looked up): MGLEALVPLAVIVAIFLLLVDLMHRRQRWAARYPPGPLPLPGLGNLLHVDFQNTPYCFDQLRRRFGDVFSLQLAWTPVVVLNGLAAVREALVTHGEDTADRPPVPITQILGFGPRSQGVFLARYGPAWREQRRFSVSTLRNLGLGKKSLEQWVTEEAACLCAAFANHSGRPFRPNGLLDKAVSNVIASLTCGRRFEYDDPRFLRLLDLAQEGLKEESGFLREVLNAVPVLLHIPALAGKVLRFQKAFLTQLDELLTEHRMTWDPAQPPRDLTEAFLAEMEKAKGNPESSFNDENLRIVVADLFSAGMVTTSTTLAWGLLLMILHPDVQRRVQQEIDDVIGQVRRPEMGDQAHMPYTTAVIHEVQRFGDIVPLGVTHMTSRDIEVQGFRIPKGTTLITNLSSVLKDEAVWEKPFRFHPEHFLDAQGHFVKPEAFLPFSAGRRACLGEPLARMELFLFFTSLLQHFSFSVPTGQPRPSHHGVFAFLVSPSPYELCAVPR

`CC1(C)[C@@H]2CC[C@]3(C2)[C@@H]1C(=O)CCC3(C)C`: the Potency in test [1] was 31.7 µM (active); in test [2] it was 39.9 µM (active); in test [5], 17.8 µM (active). In addition, the Potency result in test [3] and in test [4] was “inactive” each time.
Take `CC(=O)CC/C=C(\C)CC/C=C(\C)CC/C=C(\C)CCC=C(C)C`: the Potency entry in test [1] and in test [4] was “inactive” in each case. For the same compound, the Potency in test [6] is 30.9 µM (active).
On to `CC(C)(C)c1cc(C=O)cc(C(C)(C)C)c1O`, for which the Potency entry in test [1] and in test [4] was “inactive” in each case.
For the compound `O=C(O)CNc1ccccc1`, the Potency result in test [1], in test [2], in test [4] and in test [5] was “inactive” in each case.
On to `CC(C)=CCC/C(C)=C/C=N/O`, for which the Potency was 35.6 µM (active) in test [1], 39.9 µM (active) in test [6], 39.9 µM (active) in test [3] and 28.3 µM (active) in test [5]. The Potency entry in test [4] is “inactive”.
Regarding `O=C(OCCN1CCOCC1)c1cccnc1Nc1cccc(C(F)(F)F)c1`, in test [1], the Potency entry was “inactive”. Also, the figures for the Potency in test [6], in test [3] and in test [4] were 17.4 µM (active), 9.77 µM (active) and 10.7 µM (active), respectively.
For the compound `CCCCCCC/C=C/C=O`, the Potency in test [1] is 39.9 µM (active); in test [2], 79.6 µM (active). In addition, the Potency entry in test [4] and in test [5] was “inactive” throughout.
Turning to `CCCCCCCCCCCCSC#N`, the Potency result in test [1], in test [4] and in test [5] was “inactive” throughout. In test [3], the Potency was 7.96 µM (active).
With `O=C(N[C@@H](Cc1ccccc1)[C@@H](O)C(=O)N1C[C@@H](O)[C@@H](O)C1)c1cc2cc(Cl)ccc2[nH]1`, the Potency was 39.9 µM (active) in test [2], 35.6 µM (active) in test [6] and 28.3 µM (active) in test [3]. For the same compound, the Potency entry in test [4] was “inactive”.
Turning to `CC(C)Oc1ccccc1O`, the Potency result in test [1], in test [6] and in test [4] was “inactive” in each case.
Consider `C=CC(C)(O)CC/C=C(/C)CCC=C(C)C` (stereo unspecified), for which the figures for the Potency in test [2], in test [6] and in test [3] were 10 µM (active), 31.7 µM (active) and 39.9 µM (active), respectively. In test [4], the Potency result was “inactive”.
For `O=C(OC1C[C@H]2CC[C@@H](C1)[N+]21CCCC1)C(O)(c1ccccc1)c1ccccc1` (stereo partly specified), in test [1], the Potency is 4.9 µM (active). The Potency result in test [6], in test [3] and in test [4] was “inactive” each time.
For `C[C@H](CN1CCCC1)C(=O)c1ccc(C(F)(F)F)cc1`, the Potency in test [1] is 1.55 µM (active). For the same compound, the Potency entry in test [6], in test [4] and in test [5] was “inactive” in each case.
As to `C/C(=C\C(C)CC(C)CC(C)C)C1CC(=O)OC1=O` (stereo unspecified), the Potency in test [1] was 35.6 µM (active); in test [6], 56.4 µM (active). Moreover, the Potency entry in test [3], in test [4] and in test [5] was “inactive” in each case.
Turning to `Cc1nc2sccn2c(=O)c1CCN1CCC(=C(c2ccc(F)cc2)c2ccc(F)cc2)CC1`, the Potency in test [1] was 15.5 µM (active); in test [4], 0.213 µM (active). Also, the Potency result in test [3] and in test [5] was “inactive” throughout.
For `CC1(C)CC(O)CC(C)(C)N1[O]`, the Potency entry in test [1], in test [6], in test [3], in test [4] and in test [5] was “inactive” each time.
Turning to `Clc1cc(Cl)c2c(c1)N=C1CCCCCN1C2`, the Potency was 2.75 µM (active) in test [1], 5.49 µM (active) in test [3] and 9.52 µM (active) in test [4]. Moreover, the Potency entry in test [6] and in test [5] was “inactive” throughout.
Take `Oc1ccc(CCNCCCCCCNCCc2ccccc2)cc1O`: in test [1], the Potency is 15.5 µM (active). Moreover, the Potency result in test [3], in test [4] and in test [5] was “inactive” in each case.
`NC(=O)c1ccccc1C(N)=O`: the Potency in test [1] is 40.1 µM (active); in test [2] it was 40.1 µM (active); in test [5], 63.5 µM (active). For the same compound, the Potency entry in test [4] was “inactive”.
Regarding `c1ccc(-c2ccc(-c3ccccc3)cc2)cc1`, the activity change, negative = inhibition in test [1] was -3.95% [at 23.6 µM]; in test [6] it was -16.3% [at 23.6 µM]; in test [4], 1.54% [at 15.8 µM].
Take `CCCCOC(=O)C(C)Oc1ccc(Oc2ccc(C(F)(F)F)cn2)cc1` (stereo unspecified): the Potency in test [2] was 50.2 µM (active); in test [6], 22.4 µM (active); in test [3], 22.4 µM (active); in test [4] it was 24.5 µM (active).
Turning to `CCCCCCCCCCCCCCCCCCCl`, the activity change, negative = inhibition in test [1] was -4.65% [at 10.5 µM]; in test [6], -2.7% [at 10.5 µM]; in test [3], -4.9% [at 10.5 µM]; in test [4] it was 6.07% [at 6.97 µM]; in test [5], -1.1% [at 10.5 µM].
As to `Cc1cc(SC2=C(O)C[C@@](CCc3ccc(N)cc3)(C(C)C)OC2=O)c(C(C)(C)C)cc1CO`, the Potency entry in test [1], in test [3] and in test [4] was “inactive” in each case. Further, in test [5], the Potency is 3.99 µM (active).
`CCCCC(CC)COCCC#N` (stereo unspecified): the Potency result in test [1], in test [2], in test [4] and in test [5] was “inactive” each time.
For the compound `CCCCCCCCCCCCSCCOCCO`, the Potency result in test [1], in test [4] and in test [5] was “inactive” throughout. In addition, the values for the Potency in test [6] and in test [3] were 24.5 µM (active) and 15.5 µM (active), respectively.
`CCn1nc(Cc2ccccc2)cc1C1CCN(C[C@H]2C[C@H](N(C)[C@@H](C(=O)O)C(C)C)C[C@@H]2c2cccc(F)c2)CC1`: the values for the Potency in test [1] and in test [4] were 35.6 µM (active) and 13.8 µM (active), respectively.
For the compound `O=C(Cl)c1ccc(F)c(Cl)c1`, the Potency result in test [2], in test [6], in test [3] and in test [4] was “inactive” each time.
Turning to `COC=O`, the activity change, negative = inhibition in test [2] is 14.6% [at 10.5 µM]; in test [6], -23.5% [at 10.5 µM]; in test [3] it was -7.2% [at 10.5 µM]; in test [4], -1.77% [at 6.97 µM]; in test [5], 11.4% [at 10.5 µM].
As for `C=Cc1ccc(C=C)cc1`, the Potency entry in test [1], in test [6] and in test [4] was “inactive” throughout.
As for `CC(C)=CCCC(C)C=O` (stereo unspecified), the Potency entry in test [1], in test [3] and in test [4] was “inactive” each time. In addition, the Potency in test [5] was 35.6 µM (active).
Take `C=CC(=O)NC(C)(C)C`: the Potency result in test [1], in test [6] and in test [4] was “inactive” each time.
With `COC(=O)/C=C/C(C)=C\C=C\C(C)=C\C=C\C=C(C)\C=C\C=C(C)\C=C\C(=O)O`, the Potency in test [1] was 39.9 µM (active). In addition, the Potency entry in test [3] and in test [4] was “inactive” in each case.
Take `O=C(O)CCc1nc2ccccc2[nH]1`: the Potency result in test [1], in test [6], in test [3], in test [4] and in test [5] was “inactive” in each case.
Regarding `CC(O)C(C)O` (stereo unspecified), the Potency entry in test [1], in test [2], in test [4] and in test [5] was “inactive” each time.
For `CC1(COc2ccc(CC3SC(=O)NC3=O)cc2)CCCCC1` (stereo unspecified), the Potency result in test [1], in test [4] and in test [5] was “inactive” in each case.
Turning to `COc1cccc([C@H](O)C2CCN(CCc3ccc(F)cc3)CC2)c1OC`, the Potency in test [1] was 2 µM (active). In addition, the Potency entry in test [6] and in test [3] was “inactive” in each case.
